40 molecules from PubChem BioAssay (NCI) can be followed below.

Test [1] in a line: NCI Yeast Anticancer Drug Screen. Data for the rad50 strain (AID 155).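 Also: 0% = growth of vehicle-only cultures of the same strain.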 The conditions noted are these: S. cerevisiae rad50 strain growth inhibition; at 50.0 µM; stronger effect = higher value. An outline of the steps: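 Growth of the mutant yeast was measured after compound exposure and referenced to vehicle-treated cultures.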
Test [2] in a line: NCI Yeast Anticancer Drug Screen. Data for the mec2-1 strain (AID 157). The conditions noted are these: S. cerevisiae mec2-1 strain, at 50.0 µM, stronger effect = higher value. An outline of the steps: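 Readout is yeast growth inhibition, normalised to vehicle-treated controls, in the mec2-1 strain exposed to compound.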
Test [3] is described as follows: NCI Yeast Anticancer Drug Screen. Data for the sgs1 mgt1 strain (AID 161).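 Also: 0% = growth of cultures given vehicle only.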 The conditions noted are these: S. cerevisiae sgs1 mgt1 strain, at 50.0 µM, stronger effect = higher value. An outline of the steps: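 Compounds are added to genetically altered yeast, and growth is compared with cultures given vehicle alone to give percent inhibition.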
The nature of test [4]: NCI Yeast Anticancer Drug Screen. Data for the cln2 rad14 strain (AID 165).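 Also: 0% = growth equal to vehicle treated cultures.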 The conditions noted are these: S. cerevisiae cln2 rad14 strain, at 50.0 µM, stronger effect = higher value. In a few lines: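 Relative to vehicle controls, growth inhibition of compound-treated cln2 rad14 yeast was recorded.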
A short description of test [5]: NCI Yeast Anticancer Drug Screen. Data for the bub3 strain (AID 167). The conditions noted are these: S. cerevisiae bub3 mutant strain, at 50.0 µM, stronger effect = higher value. An outline of the steps: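 Whole-cell yeast assay. The mutant strain was incubated with compounds, and growth inhibition was determined by comparison with vehicle-treated cells.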
Test [6] in a line: NCI Yeast Anticancer Drug Screen. Data for the mlh1 rad18 strain (AID 175). The conditions noted are these: S. cerevisiae mlh1 rad18 strain growth inhibition; at 50.0 µM; stronger effect = higher value. An outline of the steps:
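Test agents were incubated with a yeast strain of defined genotype (DNA damage repair defect). Inhibition of growth was derived by comparison with vehicle-exposed cultures.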

The panel holds about 79,000 compounds, 15% with a hit somewhere; the sample as a whole holds those more often. A number with no mark means an inactive call. Calls of active or inactive are those of the source. Rule as the data show it: active = growth inhibition above about 70%; inactive = the rest.

For the molecule `COc1ccc(S(=O)(=O)N/N=C/c2cc(I)cc([N+](=O)[O-])c2O)cc1`, the growth inhibition was 15.1% in test [1]; 0.6% in test [2]; 9.85% in test [3]; 8% in test [4]; -3.85% in test [5]; 2.5% in test [6].
As to `COC(=O)C1(C)CCCC2(C)C1CCC13OC(=O)C(C(C)C)(CC21)C3O` (stereo not given), the growth inhibition is -3.6% in test [1]; -28.3% in test [2]; -10.8% in test [3]; -33.7% in test [4]; -1.45% in test [5]; -28.8% in test [6].
With `CCOc1c(N=Nc2ccc(Cl)cc2)c(C)nn1C(N)=S`, the growth inhibition is -19.2% in test [1]; 16.2% in test [2]; 12.2% in test [3]; -12.6% in test [4]; 36.4% in test [5]; 44.5% in test [6].
In the case of `O=C(CSc1c2ccccc2nc2ccccc12)Nc1ccccc1-c1ccccc1NC(=O)CSc1c2ccccc2nc2ccccc12`, the growth inhibition was 27.4% in test [1]; 9.75% in test [2]; 18.6% in test [3]; 6.9% in test [4]; 19% in test [5]; 34.5% in test [6].
As for `COc1ccc2ccccc2c1C(Cc1ccccc1)NCCO` (stereo not given), the growth inhibition in test [1] is -17.2%; in test [2], -20.4%; in test [3], -2.3%; in test [4] it was -4.95%; in test [5], -0.55%; in test [6], -2.75%.
Consider `CCCCCCCCCCCCC/C=C/CC(CC(=O)Nc1ccc(-n2c(=O)cc(C)n2C)cc1)C(=O)O` (stereo not given), for which the growth inhibition in test [1] is 3.75%; in test [2] it was -24.1%; in test [3], 13.1%; in test [4], 21.2%; in test [5], 20.6%; in test [6] it was 5.65%.
On to `COc1ccc2nc(NC(=O)Nc3ccc(Cc4ccc(NC(=O)Nc5nc6ccc(OC)cc6s5)cc4)cc3)sc2c1`, for which the growth inhibition was -14.4% in test [1]; -19.6% in test [2]; -10.3% in test [3]; 10.3% in test [4]; -8.65% in test [5]; -12% in test [6].
For `Clc1ncnc2c1cnn2-c1ccccc1`, the growth inhibition is -4.05% in test [1]; -8.55% in test [2]; 1.05% in test [3]; -30.9% in test [4]; -2.55% in test [5]; -6.1% in test [6].
Regarding `CC(C)(C)NC(NC(C)(C)C)=C(C(Cl)=C(Cl)Cl)[N+](=O)[O-]`, the growth inhibition in test [1] is -2.1%; in test [2], -9.55%; in test [3], -6.15%; in test [4], 7.8%; in test [5], 12.7%; in test [6], -0.75%.
For `CCCCC(=O)N/N=C/c1ccccc1OCC`, the growth inhibition is -7% in test [1]; 0.05% in test [2]; 0.6% in test [3]; -3.3% in test [4]; -9.9% in test [5]; -7.6% in test [6].
In the case of `CC[N+](C)(C)c1ccc(/C=C(/C#N)C(=O)OC)cc1`, the growth inhibition in test [1] is 7.55%; in test [2] it was 9.8%; in test [3], 12.8%; in test [4] it was 11.2%; in test [5], -1.2%; in test [6] it was -1.55%.
For the molecule `O=C(O)c1cccc(S(=O)(=O)NN2C(=O)CSC2c2ccccc2)c1` (stereo not given), the growth inhibition was -22.4% in test [1]; -18.5% in test [2]; 5.55% in test [3]; 4.45% in test [4]; 3.7% in test [5]; -11.3% in test [6].
In the case of `O=C1CC(=O)N(C=C2C(=O)NC(=O)NC2=O)C(=S)N1`, the growth inhibition in test [1] is -11.9%; in test [2], -2.15%; in test [3] it was -18.6%; in test [4], 11.2%; in test [5], 4.6%; in test [6], 0.45%.
For the molecule `CCOc1cccc(N(CC)CC)c1`, the growth inhibition is 33.9% in test [1]; 2.05% in test [2]; -20% in test [3]; -64.5% in test [4]; -14.2% in test [5]; 13.4% in test [6].
In the case of `CCCCN(CCCC)CCC(O)c1ccc(OC)c2ccccc12` (stereo not given), the growth inhibition is 44.6% in test [1]; 4.55% in test [2]; 56.2% in test [3]; 57.4% in test [4]; 16.4% in test [5]; 49.7% in test [6].
On to `COc1ccc(/C=C2\N=C(c3cccc(Cl)c3)OC2=O)cc1OC`, for which the growth inhibition is 14.6% in test [1]; 4.25% in test [2]; 18.2% in test [3]; 12.2% in test [4]; 6.3% in test [5]; -7.85% in test [6].
Turning to `O=C(O)CCc1ccc(O)c(O)c1`, the growth inhibition in test [1] was 19.6%; in test [2] it was 2.5%; in test [3], 11.8%; in test [4], 13.3%; in test [5], 2.8%; in test [6] it was -21.8%.
`CC1=NN(C)C(=O)C1`: the growth inhibition in test [1] was 1.45%; in test [2] it was 3.3%; in test [3], 1.9%; in test [4], -0.4%; in test [5] it was -3.05%; in test [6], 9.25%.
For the molecule `CC(=O)[C@H]1CC[C@H]2[C@@H]3CC[C@H]4C[C@@H](OC(c5ccccc5)(c5ccccc5)c5ccccc5)CC[C@]4(C)[C@H]3CC[C@]12C`, the growth inhibition in test [1] was -3.55%; in test [2], 11.8%; in test [3] it was 0.95%; in test [4], -3.95%; in test [5], -5.5%; in test [6], -17.6%.
In the case of `CN1CCC=C(COC(=O)C(C)(C)C)C1`, the growth inhibition in test [1] was 1.8%; in test [2] it was 4.9%; in test [3] it was -10.9%; in test [4], 7.45%; in test [5], 5.45%; in test [6] it was 18.4%.
Turning to `C=C(C)[C@@H]1CC[C@@H](C)C[C@H]1O`, the growth inhibition is 9% in test [1]; -11.8% in test [2]; -1.55% in test [3]; 13.8% in test [4]; 9.95% in test [5]; -1.65% in test [6].
Regarding `Cc1c(-c2ccccc2)c(=O)oc2cc(O)ccc12`, the growth inhibition in test [1] is -12.4%; in test [2] it was 13%; in test [3], 9.3%; in test [4], -49.2%; in test [5] it was 17.5%; in test [6], 11.2%.
Consider `O=C1OC(/C=C/c2ccccc2)=NC/1=C\c1ccc(Cl)cc1`, for which the growth inhibition in test [1] was 23.4%; in test [2], 14.1%; in test [3] it was 23.6%; in test [4] it was 13.7%; in test [5] it was 7.15%; in test [6] it was 10.2%.
Turning to `O=[N+]([O-])/C(Cl)=C(\NCCO)C(Cl)=C(Cl)Cl`, the growth inhibition in test [1] was 15.6%; in test [2], 19%; in test [3], 38%; in test [4], 17.1%; in test [5], 23.9%; in test [6] it was -2.3%.
Take `CN1C(=O)C(CCCN=C(N)N)NC1=S` (stereo not given): the growth inhibition in test [1] was -13.7%; in test [2], -2.4%; in test [3], -6.65%; in test [4], -12.2%; in test [5] it was -2.45%; in test [6] it was -13.6%.
Turning to `N#CC(NNC(=O)c1ccccc1O)c1ccccc1` (stereo not given), the growth inhibition in test [1] is 16.1%; in test [2], 0.5%; in test [3], 9.85%; in test [4], -8.7%; in test [5], 35.9%; in test [6], 3.75%.
`COC1CC(NC(C)=O)C(O)C(C)O1` (stereo not given): the growth inhibition in test [1] is -10.2%; in test [2] it was -12.4%; in test [3] it was -10.6%; in test [4], -40%; in test [5], 5.65%; in test [6] it was 1.5%.
For `CCCC1(CCC)NC(=O)N(CC(N)=O)C1=O`, the growth inhibition in test [1] was 7.45%; in test [2] it was 0.1%; in test [3], -9.5%; in test [4], -20.6%; in test [5], -9.1%; in test [6], 16.1%.
Consider `CC(C)OC1(c2ccccc2)OC(c2ccccc2)=CC1=O` (stereo not given), for which the growth inhibition in test [1] was 5.35%; in test [2] it was -17.1%; in test [3], -12.1%; in test [4], -7.4%; in test [5], 14.1%; in test [6], -0.8%.
Take `C1OC[C@@H]([C@H]2COCO2)O1`: the growth inhibition is -15.4% in test [1]; -11.4% in test [2]; -7% in test [3]; -0.8% in test [4]; 1.95% in test [5]; -11.7% in test [6].
`Cc1c(C(=O)O)sc2ccc([N+](=O)[O-])cc12`: the growth inhibition was -8.15% in test [1]; 2.5% in test [2]; -9.35% in test [3]; -46.5% in test [4]; -13.3% in test [5]; -0.6% in test [6].
With `N#C/C(=C/NC(=S)N=Nc1c(O)[nH]c2ccccc12)C(N)=O`, the growth inhibition is -33.7% in test [1]; -51.7% in test [2]; -19.8% in test [3]; -6.6% in test [4]; -0.9% in test [5]; -18.9% in test [6].
As to `CN(C)c1ccc(N=C2C=CC(=C(C#N)C#N)c3ccccc32)cc1`, the growth inhibition is -24% in test [1]; -6.05% in test [2]; -14.2% in test [3]; -34% in test [4]; -20.9% in test [5]; -50% in test [6].
`Cn1c(=O)c2[nH]c(SCCN3CCOCC3)nc2n(C)c1=S`: the growth inhibition was -23.4% in test [1]; -47.2% in test [2]; -25.6% in test [3]; 14.2% in test [4]; -66.2% in test [5]; -4.95% in test [6].
As to `O=C(O)CCc1ccccc1-c1ccccc1C(=O)O`, the growth inhibition in test [1] is 4%; in test [2] it was 1.45%; in test [3], -2.45%; in test [4] it was 8.8%; in test [5] it was 0.35%; in test [6] it was 31.4%.
Consider `COP(=O)(OC)C1c2cc(Cl)ccc2-c2c(Cl)cc(Cl)cc21` (stereo not given), for which the growth inhibition in test [1] was 88.8% (active); in test [2], 67.9%; in test [3], 83.7% (active); in test [4], 49.5%; in test [5], 32.6%; in test [6], 68.8%.
With `CC1=C(c2cc(C(=O)Nc3nccs3)nc(NC#N)n2)Sc2ccccc2N1`, the growth inhibition in test [1] is -9.2%; in test [2] it was 5.4%; in test [3], -8.65%; in test [4] it was 15.2%; in test [5] it was 4.5%; in test [6] it was 10.3%.
For the molecule `CC(=O)N1CCCCCC1=O`, the growth inhibition in test [1] was -30.3%; in test [2] it was -16.9%; in test [3], 25.4%; in test [4], -7.55%; in test [5] it was 1.95%; in test [6], -26.8%.
For `c1ccc2cc(N3CCOCC3)ccc2c1`, the growth inhibition is -19.1% in test [1]; -27.4% in test [2]; -7.3% in test [3]; -19.9% in test [4]; -22.8% in test [5]; 2.3% in test [6].
As to `NC(=S)N/N=C/c1ccc(F)cn1`, the growth inhibition in test [1] was 22.9%; in test [2] it was 58.4%; in test [3] it was -1.5%; in test [4] it was -63.9%; in test [5] it was -5.4%; in test [6], 11.9%.
